In PubChem BioAssay AID1851 (National Center for Advancing Translational Sciences (NCATS), 2009):
The campaign covered roughly 16,000 compounds. About 2,600 (16%) were called active. Inconclusive results (about 20%) are left out. The call rests on the fitted dose curve; in most records, active means well fitted curve in the direction sought with a large enough effect; inconclusive means small, poorly fitted or top-dose-only effect, or effect the other way; inactive means no such curve, though single readings can be large or run the other way. Not all results are given here.

Molecular target: Cytochrome P450 2D6 (Homo sapiens) (UniProt P10635)
Sequence (P10635 whole entry, looked up): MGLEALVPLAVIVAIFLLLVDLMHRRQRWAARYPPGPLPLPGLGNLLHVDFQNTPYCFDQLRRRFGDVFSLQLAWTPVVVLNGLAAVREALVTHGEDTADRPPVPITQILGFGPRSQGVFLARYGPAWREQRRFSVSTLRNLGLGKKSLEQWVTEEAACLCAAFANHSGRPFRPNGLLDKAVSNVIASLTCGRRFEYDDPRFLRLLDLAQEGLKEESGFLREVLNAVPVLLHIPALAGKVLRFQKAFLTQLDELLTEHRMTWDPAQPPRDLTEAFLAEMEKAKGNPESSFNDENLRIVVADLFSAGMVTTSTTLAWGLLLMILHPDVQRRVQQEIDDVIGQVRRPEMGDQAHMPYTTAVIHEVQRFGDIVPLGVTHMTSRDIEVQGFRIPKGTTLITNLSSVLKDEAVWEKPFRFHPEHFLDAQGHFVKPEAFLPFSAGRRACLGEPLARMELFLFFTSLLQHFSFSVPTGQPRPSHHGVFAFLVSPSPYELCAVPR
Test: Cytochrome panel assay with activity outcomes
Settings: recombinant CYP, pro-luciferin dealkylation, luminescence, p450-cyp2d6; series mostly up to 57.1 µM; activity, negative = inhibition: at the top concentration
On the % scale 0 is the no-effect control and ±100 the full control effect.

| SMILES | activity, negative = inhibition | AC50 |
| --- | --- | --- |
| c1ccc2c(c1)-c1nc3ccccc3cc1[C@H]2N1CCOCC1 | -4.83% [at 11.4 µM] (inactive) |  |
| Cc1noc(C)c1-c1cncnc1N(C)Cc1ccco1 | -10.5% (inactive) |  |
| Nc1[nH]c(=O)nc2c1ncn2[C@H]1O[C@@H](CO)[C@@H](O)[C@@H]1O | 7.59% [at 11.4 µM] (inactive) |  |
| CCOC(=O)c1c(CC(C)C)csc1NC=O | -12.9% (inactive) |  |
| O=c1[nH]ncc2c3ccccc3n(Cc3ccccc3)c12 | 9.17% (inactive) |  |
| O=C(c1ccccc1)c1nc2ccccc2n(CCCn2c(=O)c(C(=O)c3ccccc3)nc3ccccc32)c1=O | -5.06% (inactive) |  |
| Nc1ccc2[nH]cc(CCC(=O)O)c2c1 | 5.9% [at 11.4 µM] (inactive) |  |
| CCOC(=O)c1cc2c(=O)n3ccccc3nc2n(CCOC)c1=NC(=O)C(C)(C)C | 23.5% (inactive) |  |
| CN(C)CC(CN(C)C)c1ccccn1 | 6.41% [at 11.4 µM] (inactive) |  |
| COc1ccc(C(O)c2nccn2Cc2ccccc2)cc1 (configuration not stated) |  | 10 µM (active) |
| CN(CC(=O)N1CCN(c2ccccc2)CC1)S(=O)(=O)c1cnc[nH]1 |  | 14.1 µM (active) |
| O=C(SCc1cccc2ccccc12)c1ccc(Cl)cc1 | -11.2% [at 11.4 µM] (inactive) |  |
| CN(C)C(=O)c1ccc(-c2nc(Nc3ccccc3)c3ccccc3n2)cc1 | -14.8% (inactive) |  |
| COc1ccc(N2CCN(Cc3nc4c(c(=O)n(C)c(=O)n4C)n3CC(C)=O)CC2)cc1 | 0.904% (inactive) |  |
| CNc1nc(C)cc(C)c1S(=O)(=O)c1ccc(C)cc1 | 11.4% (inactive) |  |
| CC(C)(C)NC(=O)Cn1nnc(-c2ccccc2NC(=O)c2cnccn2)n1 | 11.1% (inactive) |  |
| CCSc1nc2nc(C)cc(C)n2n1 | 0.804% (inactive) |  |
| CC(C)c1ccccc1S(=O)c1ccccc1C(C)(C)O (configuration not stated) | -12.8% [at 11.4 µM] (inactive) |  |
| CCNc1ncc2nc(-c3ccc(Cl)cc3)c(=O)n(Cc3cccc(OC)c3)c2n1 | 1.73% (inactive) |  |
| COC(=O)\C(C(C)=O)=C(/C=C/C=C/C=C/N(C)C)N(C)C | -21.3% (inactive) |  |
| N#Cc1c2c(c(-n3cnc4ccccc43)n3c1nc1ccccc13)CCC2 | 1.48% (inactive) |  |

| SMILES | activity, negative = inhibition | AC50 |
| --- | --- | --- |
| Cc1cc(Cc2cc(C)cc(C(C)(C)C)c2O)c(O)c(Cc2cc(C)cc(C(C)(C)C)c2O)c1 | -2.96% [at 11.4 µM] (inactive) |  |
| Cc1cc(C)c(S(=O)(=O)NCC2CCC(C(=O)NCc3ccc4c(c3)OCO4)CC2)c(C)c1 (configuration not stated) |  | 12.6 µM (active) |
| CN(C)c1ccc(-c2nc(NCc3cccnc3)c3ccccc3n2)cc1 |  | 7.94 µM (active) |
| COCCn1c(=O)c(-c2cn(C)c3ccccc23)nc2cnc(N3CCNCC3)nc21 | -5.08% (inactive) |  |
| CCCn1c(N)[n+](CC(=O)c2ccco2)c2ccccc21 |  | 0.708 µM (active) |
| CCOc1c2ccc(C(=O)NCCCCc3ccccc3)cc2nn1CC |  | 0.794 µM (active) |
| COc1ccc(-c2c[n+]3c4n2CCCCC4=C(c2ccccc2)C3)cc1 |  | 1.78 µM (active) |
| [O-][N+]1(CC[N+]2([O-])CCCCC2)CCCCC1 | 3.01% [at 11.4 µM] (inactive) |  |
| COC(=O)c1[nH]c2ccc(Br)cc2c1NC(=O)Oc1ccccc1 | -5.73% (inactive) |  |
| COC(=O)N1CCC2(CCCN(Cc3ccccc3)C2)CC1 |  | 10 µM (active) |
| Cc1nc(N=Nc2cc(S(=O)(=O)O)ccc2S(=O)(=O)O)c(COP(=O)(O)O)c(C=O)c1O | -12.1% (inactive) |  |
| CC(=O)NCCNc1ncncc1-c1ccc(N(C)C)cc1 | -9.12% (inactive) |  |
| CC1Cc2ccccc2N1C(=O)c1cc2c(=O)n3ccccc3nc2n1C (configuration not stated) | -9.59% (inactive) |  |
| CN1CCN(c2ncc3nc(-c4cc(F)cc(F)c4)c(=O)n(CCC#N)c3n2)CC1 | 17.6% (inactive) |  |
| COc1ccc(C(C(=O)NC2CCCCC2)N(C(=O)c2sc(C)nc2C)c2ccc(OC)cc2)cc1 (configuration not stated) | -11.5% (inactive) |  |
| O=C(O)CC[C@@H](NC(=O)c1ccccc1C(=O)O)C(=O)O | 0.18% (inactive) |  |
| C=CCCCCCCCCC(=O)Nc1c[nH]c(=O)[nH]c1=O | -7.96% (inactive) |  |
| CCCCNc1cc(=O)oc2ccccc12 | -10.8% (inactive) |  |
| COc1ccc(NC(=O)CSC2=NC(=O)CC(C)=N2)cc1 | -4.11% (inactive) |  |
| COc1ccc(CNCCc2ccccc2)cc1OCC(N)=O |  | 0.398 µM (active) |
| CC(C)(C)c1nc(SCC(=O)Nc2ccc(N3CCOCC3)cc2)c2ccccc2n1 |  | inactive |

| SMILES | activity, negative = inhibition | AC50 |
| --- | --- | --- |
| CCCC1c2c(ccc3ccccc23)Oc2ccc3ccccc3c21 | 4.73% [at 11.4 µM] (inactive) |  |
| COc1cccc(Cn2c(=O)c(CCc3ccccc3)nc3cncnc32)c1 | -6.45% (inactive) |  |
| CCOC(=O)c1c2ccc(OCC(=O)N/N=C/c3ccc(Cl)cc3)cc2n2ccccc12 | -6.7% (inactive) |  |
| O=C(O)[C@H](Cc1cc(I)c(O)c(I)c1)C1CCCCC1 | 10.8% [at 11.4 µM] (inactive) |  |
| COc1cccc(Cn2c(=O)c(-c3cn(C)c4ccccc34)nc3cnc(OC)nc32)c1 | -6.37% (inactive) |  |
| COc1cc(-c2nnc(-c3ccc(N4CCOCC4)cc3)o2)cc(OC)c1OC | -3.51% (inactive) |  |
| Cc1cccc(C)c1NC(=O)COc1cccc(/C=N/NC(=O)C(=O)NCc2ccccc2)c1 | 3.74% (inactive) |  |
| Cc1ccnc(NS(=O)(=O)c2ccc(NC(=O)C3CCCNC3=O)cc2)n1 (configuration not stated) | 8.52% (inactive) |  |
| COC(=O)N1CCC[C@@]2(CCN(C(=O)Nc3cccc(F)c3)C2)C1 |  | 10 µM (active) |
| N#Cc1cccc(-c2nc(NCCN3CCOCC3)c3ccccc3n2)c1 |  | 7.94 µM (active) |
| CCOC(=O)Cc1c(C)nc2c(C#N)c[nH]n2c1=O | 0.121% (inactive) |  |
| COc1cc2c(C(=O)NCc3ccc(C)o3)cn(CC(C)C)c(=O)c2cc1OC | -14.4% (inactive) |  |
| N[C@@H](Cn1cc(F)c(=O)[nH]c1=O)C(=O)O | 9.04% (inactive) |  |
| Cc1cnc(CNc2cc(-c3ccccc3C(F)(F)F)ncn2)cn1 | 3.41% (inactive) |  |
| COc1ccc2c(C=Nc3c(C)n(C)n(-c4ccccc4)c3=O)c(O)n(Cc3ccco3)c(=O)c2c1 | -13.3% (inactive) |  |
| C/C(CC(=O)Nc1cc(Cl)ccc1Cl)=N\NC(N)=S | -29.8% (inactive) |  |
| O=C(/C=C/c1cccc([N+](=O)[O-])c1)NCCN1CCOCC1 | -0.0015% (inactive) |  |
| Cn1c(=O)c2c(nc(Cl)n2Cc2ccc(Cl)c(Cl)c2)n(C)c1=O | -24.9% (inactive) |  |
| CCOc1cc(/C=N/NC(=O)c2cc(C)[nH]n2)ccc1OC(=O)c1ccc([N+](=O)[O-])cc1 | -2.27% (inactive) |  |
| c1ccc(CNc2ncncc2-c2ccc3c(c2)OCO3)cc1 |  | 12.6 µM (active) |
